TDP1 cell noCPT: qHTS for Inhibitors of human tyrosyl-DNA phosphodiesterase 1 (TDP1): qHTS in cells in absence of CPT | DT40 Tdp1-/- hTDP1 cells, no CPT, ATP luminescence, 48 h | Potency, µM (doses to about 46.2 µM), actives largely listed as inhibitors | hit rate 15% among 420,000; note: nearly all actives have a fitted effect of over 55% in size
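Stably hTDP1-transfected Tdp1-null chicken DT40 cells were treated with library compounds minus camptothecin and grown for at least 48 hr at 37 °C, after which cellular ATP was quantified by luminescence.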
ClpP mod: qHTS Assay for Activators of ClpP; Potency, µM (highest dose often 57.5 µM); purified B. subtilis ClpP, FRET peptide cleavage, 20 min; ATP-dependent Clp protease proteolytic subunit (Bacillus subtilis (strain 168)), P80244; hit rate 1.9% among 340,000; active = well fitted falling curve with a large enough effect; inconclusive = small, poorly fitted or top-dose-only effect; inactive = no such curve, though single readings can be large or run the other way; note: the source files actives as falling curves though it sought activators and does not explain the sign; nearly all actives have a fitted effect of over 65% in size
Target sequence (P80244 whole entry, looked up): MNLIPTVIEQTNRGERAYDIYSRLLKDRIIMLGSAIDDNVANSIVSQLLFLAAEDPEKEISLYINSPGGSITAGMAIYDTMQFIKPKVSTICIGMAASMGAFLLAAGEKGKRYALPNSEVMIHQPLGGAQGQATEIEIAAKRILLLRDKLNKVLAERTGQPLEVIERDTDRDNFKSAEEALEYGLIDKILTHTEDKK
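ClpP 10 microg/mL final, pH 8 Tris/KCl buffer with BSA, glycerol, Tween-20; compound pinned in; FRET-FV substrate; RT 20 min; Ex320/Em430; ΔFRET vs ADEP 5.8 microM, DMSO, no enzyme.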
DT40 TDP1 CPT: growth inhibition of DT40 Tdp1-/-;hTDP1 cells with camptothecin (screen for TDP1 inhibitors) | chicken DT40 Tdp1-/-;hTDP1 cells + 20 nM CPT, ATP luminescence, 48 h | Potency, µM (titrated, usually from 46.2 µM), most hits filed as inhibitors | hit rate 12% among 420,000 | AID 686979; note: nearly all actives have a fitted effect of over 55% in size
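Chicken DT40 Tdp1-/- cells complemented with human TDP1, 400 cells/well, exposed to compounds plus 20 nM camptothecin for at least 48 h at 37 C; viability read as ATP content by CellTiter-Glo luminescence.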
TDP1 block: TDP1 (human) enzyme inhibition | AID 485290 | Potency, µM (series often up to 130 µM), hits mostly inhibitors | recombinant TDP1, AlphaScreen DNA substrate cleavage | Q9NUW8 | hit rate 0.28% among 350,000; note: nearly all actives have a fitted effect of over 40% in size
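Here, a 5' biotin and 3' phosphotyrosine-FITC DNA oligonucleotide reports Tdp1 activity: intact substrate bridges AlphaScreen beads, while cleavage leaves a 3' phosphate and drops signal. All incubations at room temperature.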
Hits are given with their value; . = inactive; ? = inconclusive; / = no result shown; [ ] = remark or other dose. In the library only some 17% were active in any assay of this set; here they are far more common. Unless noted, calls come from the whole dose curve; as a rule, active = well fitted curve in the direction sought with a large enough effect; inconclusive = small, poorly fitted or top-dose-only effect, or another doubt; inactive = no such curve, though single readings can be large; an effect the other way counts as inactive or inconclusive.

SMILES | TDP1 cell noCPT | ClpP mod | DT40 TDP1 CPT | TDP1 block
Cc1cc(C)c(CN2CCN(C(=O)Cn3cnc4c(OCc5ccccc5)ncnc43)CC2)c(C)c1 | 2.6µM | . | 8.2µM | .
Cc1cc2c(cc1S(=O)(=O)Nc1cccc(Cl)c1C)n(C)c(=O)c(=O)n2C | ? | . | . | .
CCC(=NCCc1c(C)[nH]c2ccc(OC(F)(F)F)cc12)C1=C(O)CC(c2ccccc2)CC1=O (configuration not stated) | 5.8µM | . | 4.6µM | .
O=C(Cc1ccc(S(=O)(=O)N2CCCCC2)s1)Nc1ccc(F)c(F)c1 | 23µM | . | 16µM | .
Cc1nc2sccn2c(=O)c1S(=O)(=O)N1CCN(c2ccccc2)CC1 | . | . | . | /
Cc1ccc(C)c(NS(=O)(=O)c2ccc3c(c2)Cc2cc(S(=O)(=O)Nc4cc(C)ccc4C)ccc2-3)c1 | 13µM | . | 21µM | .
COc1ccc(S(=O)(=O)NCC(c2ccc3c(c2)OCO3)N2CCOCC2)cc1 (configuration not stated) | . | . | . | .
COC(=O)c1ccc([C@H]2C=C(C(=O)O)O[C@@H](OCc3ccc(CO)cc3)C2)cc1 | . | . | . | .
CC1CC(C)(C)Nc2ccc(N=O)cc21 (configuration not stated) | 1.84µM | . | 2.31µM | .
O=C(Nc1ccc2nc(SCCOc3ccccc3)sc2c1)c1cccs1 | 20.6µM | ? | ? | .
CCCOc1ccc(C(=O)C(CN2CCOCC2)c2ccccc2)cc1 (configuration not stated) | 8.2µM | . | 13µM | .
CC(=O)N1CCCc2cc(S(=O)(=O)N3CCC(C(=O)N(Cc4ccccc4)C(C)C)CC3)ccc21 | ? | . | 23µM | .
Cc1ccc(-c2cc(=O)c3ccccc3[nH]2)cc1 | 9.2µM | . | 16µM | .
O=C(CSc1nc2c(sc3ccccc32)c(=O)n1CCCC(=O)NC1CCCC1)Nc1ccc(F)cc1 | . | ? | . | .
COc1cccc(NS(=O)(=O)c2cc3c(cc2C)N(C(C)=O)CCO3)c1 | ? | . | ? | /
CC(C)OCCCNC(=O)Cc1ccc(NC(=O)N2CCCCc3ccccc32)cc1 | ? | . | ? | .
COC(=O)C1=C(C)NC(C)=C(C(=O)OC(C)(C)CN(C)CCC(c2ccccc2)c2ccccc2)C1c1cccc([N+](=O)[O-])c1 (configuration not stated) | 8.41µM | / | 8.41µM | /
Cc1ccc(C)c(C(=O)N(C)CC(=O)Nc2ccccc2C(F)(F)F)c1 | . | . | . | .
COc1ccc(/C=C/C(=O)OCC(=O)Nc2cc(S(=O)(=O)N(C)C)ccc2Cl)cc1 | . | / | . | .
O=C(COC(=O)/C=C/c1ccc(C(F)(F)F)cc1)NC1CCS(=O)(=O)C1 (configuration not stated) | 20.6µM | / | ? | .[0.505 µM]
O=C(NCc1ccccc1)c1cc(C2CCCN(C(=O)C3CCCCC3)C2)on1 (configuration not stated) | ? | . | 23µM | /
COc1cccc(CC(NC(C)=O)C(=O)NC2CCN(C(=O)c3ccc(Cl)cc3)CC2)c1OC (configuration not stated) | . | / | . | /
O=C(CN(C1CCCCC1)S(=O)(=O)c1ccccc1)NCc1cccnc1 | . | . | . | .
Cc1ccc(OC(=O)N(C)C[C@@H]2OCc3cn(nn3)CCCC(=O)N([C@H](C)CO)C[C@H]2C)cc1 | . | . | . | /
O=C(C(=Cc1ccccc1)CN1CCCCC1)c1ccccc1 | 1.46µM | . | 0.731µM | /
SMILES | TDP1 cell noCPT | ClpP mod | DT40 TDP1 CPT | TDP1 block
O=C1C(F)=CC(COC(c2ccccc2)(c2ccccc2)c2ccccc2)OC1n1cc(F)c(=O)[nH]c1=O (configuration not stated) | 1.5µM | . | 1.6µM | /
COc1ccc2c(c1)c(CC(=O)Nc1cccc(F)c1C)c(C)n2C(=O)c1ccc(Cl)cc1 | . | . | . | .
Cc1cc(C)cc(NC(=O)C(Cc2ccccc2)NS(=O)(=O)c2ccc3c(c2)c(=O)n(C)c(=O)n3C)c1 (configuration not stated) | ? | . | ? | .
O=C1COc2ccccc2N1Cc1ccc(Cl)cc1 | ? | . | . | .
CCOc1cc(/C=N/NC(=O)Cn2nc([N+](=O)[O-])cc2C)cc(Br)c1OCc1ccccc1F | ? | . | 21µM | .
CC(=NNC(=S)N1CCN(c2ccccn2)CC1)c1nccs1 | 0.016µM | ? | 0.015µM | /
Cn1c(=O)n(C)c2cc(NS(=O)(=O)c3ccc(C(C)(C)C)cc3)ccc21 | 18.4µM | / | 18.4µM | /
CCOC(=O)c1cc(OCC)c2c(ccc3cc(OC)ccc32)n1 | 5.8µM | . | ? | /
CC(=O)Nc1ccc(Nc2nc(C)nc3c2nnn3Cc2ccccc2Cl)cc1 | 16.4µM | / | . | /
Cc1ccc(OCC(=O)Nc2cccc(S(=O)(=O)N3CCCCC3)c2)c([N+](=O)[O-])n1 | ? | . | ? | .
Cc1ccc2c(=O)cc(C(=O)Nc3c(C(=O)c4ccccc4)oc4ccccc34)oc2c1 | . | . | . | .
CCC(=O)NC(=S)Nc1cc(C(=O)O)ccc1OC | . | / | . | .
Cc1ccc(NC(=O)C(Cc2ccccc2)NS(=O)(=O)c2ccc3c(c2)c(=O)n(C)c(=O)n3C)cc1 (configuration not stated) | ? | . | 16.4µM | .
Cc1c(C(=O)N2CCCC2)oc2c1-c1nn(CC(=O)NC(C)c3ccccc3)cc1CC2 (configuration not stated) | 23.1µM | . | ? | .
Cc1ccc(C2c3c(-c4ccccc4O)n[nH]c3C(=O)N2Cc2ccncc2)cc1 (configuration not stated) | 23µM | . | ? | .
Cc1noc(C)c1NC(=O)Nc1cccc2c1O[C@H](CN(C)C(=O)Nc1ccc3c(c1)OCO3)[C@@H](C)CN([C@H](C)CO)C2=O | . | . | . | .
Cc1cc(Br)cn2c(Cc3ccsc3)c(-c3ccccc3)nc12 | ? | . | ? | /
CCCNC(=O)C1(C)CCN(Cc2ccc(-n3ccnc3)cc2)C1 (configuration not stated) | . | . | . | /
Cc1ccc(C)c(/C=N/n2cc(-c3ccccc3)[nH]c2=S)c1 | ? | / | ? | .
COc1ccc(CC(=O)Nc2sc3c(c2C(N)=O)CCCC3)cc1OC | 18µM | / | ? | .
COc1ccccc1N=c1oc2c(OC)cccc2cc1C(=O)NCc1ccco1 | ? | . | ? | .
Cc1cc(-c2csc(NC(=O)c3cccc(S(=O)(=O)N(C)C)c3)n2)c(C)n1-c1ccccc1 | . | 14µM | . | .
CC(Cc1ccccc1)NC(=O)CN1C(=O)c2ccccc2S1(=O)=O (configuration not stated) | . | . | . | .
CCc1ccc(-c2cc(C(F)(F)F)n3nc(C(=O)Nc4c(C)nn(Cc5ccc(F)cc5)c4C)cc3n2)s1 | 23µM | . | ? | .
CCNc1nnc(CCn2nc(C)c(Br)c2C)s1 | . | / | . | .
COc1cc(OC)cc(C(=O)NCC(=O)OCc2ccc(Cl)c(Cl)c2)c1 | . | . | ? | .
COc1ccc(C2=Nn3c(nnc3-c3ccncc3)SC2)cc1 | ? | . | ? | .
COc1cc(NCCC(=O)c2cccs2)c(OC)cc1Cl | 4.61µM | / | 3.66µM | .
Cc1cc(S(=O)(=O)ON2C(=O)c3ccccc3C2=O)ccc1F | 2.1µM | . | 3.3µM | .
O=C(CN1CCC(NC(=O)c2ccco2)CC1)Nc1ccccc1[N+](=O)[O-] | / | / | / | .
